Screening data as filed in PubChem.
CYP2C9 act: CYP2C9 (human) activation | activation factor at 5 µM | P11712 | 96,000 tested, 1.4% active | recombinant CYP2C9, luciferin-H conversion, luminescence; stronger effect = higher value; factor 1 = untreated enzyme, 0 = blocked;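 active means activation factor of 2 or more for CYP2C9 at a 5 µM dose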;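 further: 0 = sulfaphenazole-blocked wells and 1 = vehicle-only wells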
Target sequence (P11712 whole entry, looked up): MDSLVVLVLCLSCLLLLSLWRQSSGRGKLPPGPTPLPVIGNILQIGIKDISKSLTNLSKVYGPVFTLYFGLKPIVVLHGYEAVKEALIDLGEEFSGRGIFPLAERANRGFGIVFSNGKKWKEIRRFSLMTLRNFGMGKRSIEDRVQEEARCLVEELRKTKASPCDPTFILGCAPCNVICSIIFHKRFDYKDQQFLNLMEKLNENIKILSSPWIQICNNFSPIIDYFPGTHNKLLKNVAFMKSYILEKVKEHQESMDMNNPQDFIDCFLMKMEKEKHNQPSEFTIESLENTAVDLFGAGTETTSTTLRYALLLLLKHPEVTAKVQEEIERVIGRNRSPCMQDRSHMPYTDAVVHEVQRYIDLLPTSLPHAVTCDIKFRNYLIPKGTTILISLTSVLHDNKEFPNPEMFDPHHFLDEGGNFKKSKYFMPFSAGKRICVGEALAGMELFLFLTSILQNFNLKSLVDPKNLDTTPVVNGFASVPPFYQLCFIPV
CYP2C19 inhib: blocks human cytochrome P450 2C19; P33261; inhibition, % at 5 µM; CYP2C19 Supersomes, luciferin-H EGE luminescence, 30 min; AID 778; 96,000 tested, 21% active;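 active means CYP2C19 inhibition above a set limit at 5 µM in the primary screen, cut at about 50% in these data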;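 further: plate controls were negative control wells for no effect and 2.5 mM tranylcypromine positive control for full effect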
CYP2C9 inh: blocks human cytochrome P450 2C9; CYP2C9 Supersomes, luciferin-H conversion, luminescence; inhibition, % at 5 µM; P11712; 96,000 tested, 20% active;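 active means blocking of liver enzyme CYP2C9 beyond about 50% at 5 µM, limit read from the data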
PostGolgi yeast: growth inhibition of a yeast mutant, post-Golgi transport screen | post-Golgi transport phenotypic cell assay | inhibition, % at 10 µM | 98,000 tested, 0.9% active | AID 739;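 further: yeast cells grown in 1536-well plates; yeast grown about 18 h at 30C before absorbance read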
CYP2C19 activ: cytochrome P450 2C19 (human) activation | 96,000 tested, under 10 active | P33261 | activation factor at 5 µM | recombinant CYP2C19, luciferin-H EGE luminescence; stronger effect = higher value; 0 = fully inhibited enzyme, 1 = untreated enzyme;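 active means activation factor of at least 2 at 5 µM in the primary screen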;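 further: 0 = wells with 2.5 mM tranylcypromine and 1 = vehicle-only wells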
PostGolgi ctrl: growth of the yeast control strain, post-Golgi counter-screen; inhibition, % at 10 µM; 98,000 tested, 5% active; efflux-deficient yeast background strain, growth absorbance A615, 16 h
The depositor's hits bear a star. Hits are enriched below; roughly 32% of the tested compounds scored in any of these assays. Unless noted, no stated cut-off is given here; in the data, active means inhibition above about 30%; inactive means the rest.

Results for O=C(CCSc1ccccc1)N1CCOCC1 ?
CYP2C9 act: 1.1; CYP2C19 inhib: 37; CYP2C9 inh: -13; PostGolgi yeast: -6; CYP2C19 activ: 0.6; PostGolgi ctrl: 4

How did COc1ccc(C)cc1Cn1c(S(C)(=O)=O)nc2ccccc21 do in these assays?
CYP2C9 act: 0.4; CYP2C19 inhib: 98*; CYP2C9 inh: 62*; PostGolgi yeast: 13; CYP2C19 activ: 0; PostGolgi ctrl: 16

Results for Fc1ccc(Cn2c(SCc3ccc(F)c(F)c3)nnc2C(F)(F)F)cc1 ?
CYP2C9 act: 0.4; CYP2C19 inhib: 67*; CYP2C9 inh: 57*; PostGolgi yeast: 7; CYP2C19 activ: 0.3; PostGolgi ctrl: 22

Results for COc1ccc(C2C3=C(CC(C)(C)CC3=O)Nc3c2c(=O)[nH]c(=O)n3Cc2ccccc2)cc1OC (stereo not drawn) ?
CYP2C9 act: 1; CYP2C19 inhib: 16; CYP2C9 inh: 0; PostGolgi yeast: -7; CYP2C19 activ: 0.8; PostGolgi ctrl: 11

How did COC(=O)CSc1[nH]c(=O)cc(C)c1C#N do in these assays?
CYP2C9 act: 1; CYP2C19 inhib: -11; CYP2C9 inh: 2; PostGolgi yeast: 0; CYP2C19 activ: 1.1; PostGolgi ctrl: 8

Results for COc1cc(C=O)c(Br)cc1OCc1ccc(C)cc1 ?
CYP2C9 act: 0.9; CYP2C19 inhib: 40; CYP2C9 inh: 15; PostGolgi yeast: 1; CYP2C19 activ: 0.6; PostGolgi ctrl: 48*

Results for CC1=CC(C)(C)Nc2ccc(C)cc21 ?
CYP2C9 act: 1.2; CYP2C19 inhib: 9; CYP2C9 inh: -21; PostGolgi yeast: -4; CYP2C19 activ: 0.9; PostGolgi ctrl: 9

What do the screens show for `O=C(NCCCn1ccnc1)C1CC(c2cccc(Br)c2)=NO1` (stereo not drawn)?
CYP2C9 act: 0.2; CYP2C19 inhib: 100*; CYP2C9 inh: 85*; PostGolgi yeast: -1; CYP2C19 activ: 0; PostGolgi ctrl: -1

How did CCOC(=O)N1CCN(CCC(=O)Nc2ccc(Br)cc2)CC1 do in these assays?
CYP2C9 act: 0.1; CYP2C19 inhib: 92*; CYP2C9 inh: 95*; PostGolgi yeast: -5; CYP2C19 activ: 0.1; PostGolgi ctrl: 12

Results for Cc1ccc(S(=O)(=O)c2c(N)n(CC3CCOC3)c3nc4ccccc4nc23)cc1 (stereo not drawn) ?
CYP2C9 act: 0.2; CYP2C19 inhib: 86*; CYP2C9 inh: 82*; PostGolgi yeast: -2; CYP2C19 activ: 0.1; PostGolgi ctrl: 17

How did CC(=O)Nc1cccc(OCC(=O)NC(C)C(C)C)c1 (stereo not drawn) do in these assays?
CYP2C9 act: 1.4; CYP2C19 inhib: -10; CYP2C9 inh: -35; PostGolgi yeast: -5; CYP2C19 activ: 1.1; PostGolgi ctrl: 5

Results for CCN(CCCNC(=O)C1CCN(S(=O)(=O)c2cnc[nH]2)CC1)c1cccc(C)c1 ?
CYP2C9 act: 0.1; CYP2C19 inhib: 78*; CYP2C9 inh: 88*; PostGolgi yeast: 12; CYP2C19 activ: 0.2; PostGolgi ctrl: -4

How did CN(C)Cc1c(O)ccc2oc(Cc3ccccc3)cc12 do in these assays?
CYP2C9 act: 0.8; CYP2C19 inhib: 72*; CYP2C9 inh: 23; PostGolgi yeast: 4; CYP2C19 activ: 0.3; PostGolgi ctrl: 9

What do the screens show for `CCOC(=O)C(C)Sc1nc2c(c(=O)[nH]c(=O)n2C)n1CCc1ccccc1` (stereo not drawn)?
CYP2C9 act: 0.5; CYP2C19 inhib: 40; CYP2C9 inh: 52*; PostGolgi yeast: 0; CYP2C19 activ: 0.6; PostGolgi ctrl: 14

Results for O=C(c1ccc(N2CCCC2=O)cc1)N1CCCCCC1 ?
CYP2C9 act: 1; CYP2C19 inhib: 58*; CYP2C9 inh: 1; PostGolgi yeast: 4; CYP2C19 activ: 0.4; PostGolgi ctrl: -3

Results for Cc1cc2c(cc1C)NC(c1nc3ccccc3[nH]1)C1=C(CC(C)(C)CC1=O)N2 (stereo not drawn) ?
CYP2C9 act: 1; CYP2C19 inhib: -4; CYP2C9 inh: -4; PostGolgi yeast: 7; CYP2C19 activ: 1; PostGolgi ctrl: 4

How did O=C(COC(=O)CCCSc1nc2ccccc2[nH]1)NC(=O)NC1CCCC1 do in these assays?
CYP2C9 act: 1.5; CYP2C19 inhib: 13; CYP2C9 inh: -52; PostGolgi yeast: 2; CYP2C19 activ: 0.9; PostGolgi ctrl: 10

Results for CCOC(=O)c1c(-c2cccs2)csc1NC(=O)CC(C)C ?
CYP2C9 act: 0.9; CYP2C19 inhib: 15; CYP2C9 inh: 10; PostGolgi yeast: 5; CYP2C19 activ: 0.9; PostGolgi ctrl: 1

How did Cn1c(SCc2ccccn2)nnc1-c1ccncc1 do in these assays?
CYP2C9 act: 0.6; CYP2C19 inhib: 94*; CYP2C9 inh: 36; PostGolgi yeast: 1; CYP2C19 activ: 0.1; PostGolgi ctrl: 1

Results for CCOC(=O)C1=C(NC(=O)c2ccc(Br)o2)Nc2ccccc2N=C1 ?
CYP2C9 act: 0.4; CYP2C19 inhib: 13; CYP2C9 inh: 60*; PostGolgi yeast: 5; CYP2C19 activ: 0.9; PostGolgi ctrl: 18

How did CC1=C(C(=O)OCC2CCCO2)C(c2ccccc2)NC(=O)N1 (stereo not drawn) do in these assays?
CYP2C9 act: 0.8; CYP2C19 inhib: 62*; CYP2C9 inh: 18; PostGolgi yeast: 4; CYP2C19 activ: 0.4; PostGolgi ctrl: -4

What do the screens show for `O=C(NCc1ccccc1)N1CCC(n2cnc3cc(F)ccc32)CC1`?
CYP2C9 act: 0.9; CYP2C19 inhib: -2; CYP2C9 inh: 11; PostGolgi yeast: -6; CYP2C19 activ: 1; PostGolgi ctrl: 4

What do the screens show for `CCN1CCN(C(c2cccs2)C(C)NC(=O)C(C)C)CC1` (stereo not drawn)?
PostGolgi yeast: -3; PostGolgi ctrl: -15

Results for CCOc1ccc(-c2nc(-c3cccnc3)no2)cc1OCC ?
CYP2C9 act: 0.9; CYP2C19 inhib: 62*; CYP2C9 inh: 13; PostGolgi yeast: 4; CYP2C19 activ: 0.4; PostGolgi ctrl: 10

Results for CC(=O)Nc1c(C#N)c(C(C)(C)C)cn1C ?
CYP2C9 act: 1.2; CYP2C19 inhib: -10; CYP2C9 inh: -22; PostGolgi yeast: 13; CYP2C19 activ: 1.1; PostGolgi ctrl: 19

What do the screens show for `CC(C)NS(=O)(=O)c1ccc(OCC(=O)NCc2ccccc2)cc1`?
CYP2C9 act: 0.4; CYP2C19 inhib: 43; CYP2C9 inh: 61*; PostGolgi yeast: 9; CYP2C19 activ: 0.6; PostGolgi ctrl: -5

How did Cc1[nH]c(=O)[nH]c(=O)c1S(=O)(=O)N1CCCC(C(=O)NCc2ccco2)C1 (stereo not drawn) do in these assays?
CYP2C9 act: 0; CYP2C19 inhib: 74*; CYP2C9 inh: 97*; PostGolgi yeast: -7; CYP2C19 activ: 0.3; PostGolgi ctrl: 4

How did O=C(CSc1nccc(=O)[nH]1)Nc1ccc(Br)c(Cl)c1 do in these assays?
CYP2C9 act: 0.2; CYP2C19 inhib: 34; CYP2C9 inh: 79*; PostGolgi yeast: 4; CYP2C19 activ: 0.7; PostGolgi ctrl: 21
